# Screening data (PubChem BioAssay)
# Rango-impB inh: prevents formation of the Rango-importin beta complex; Q14974; Rango CFP/YFP FRET sensor + importin beta, 45 min; Potency, µM (series often up to 92.2 µM), for inactives: at the highest dose inhibition of complex formation; 340,000 compounds, 0.031% hits; AID 540263;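 also: potency is read from the fitted curve at half-maximal effect; 0% = DMSO wells and 100% = buffer wells lacking importin beta; nearly all actives have a fitted effect of over 15% in size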
#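 Inhibition scored from the CFP 486 nm/YFP 530 nm FRET ratio 45 min after adding 0.125 microM importin beta to 50 nM Rango biosensor preincubated 5 min with compound (room temperature, PBS with DTT, Tween-20, BSA). No-importin wells as positive control.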
# MBNL1 CUG block: blocks human MBNL1 binding to CUG repeat RNA. Q9NR56. TR-FRET MBNL1-His/biotin-(CUG)12 binding, 665/545 ratio. Potency, µM (doses to about 57.5 µM), inactives show at the top dose activity change, negative = inhibition, actives largely listed as inhibitors. 280,000 compounds, 0.036% hits. AID 2675; active = well fitted inhibition curve with a large enough effect in the signal ratio, with a control signal flat, not every such curve was filed as active; inconclusive = small, poorly fitted or top-dose-only effect, or effect the other way, or a change in a side signal; inactive = no such curve, though single readings can be large or run the other way; the % refers to the signal ratio; also: potency is read from the fitted curve at half-maximal effect; % is scaled to controls: 0 for no effect and ±100 for the full control effect
# Target sequence (Q9NR56 whole entry, looked up): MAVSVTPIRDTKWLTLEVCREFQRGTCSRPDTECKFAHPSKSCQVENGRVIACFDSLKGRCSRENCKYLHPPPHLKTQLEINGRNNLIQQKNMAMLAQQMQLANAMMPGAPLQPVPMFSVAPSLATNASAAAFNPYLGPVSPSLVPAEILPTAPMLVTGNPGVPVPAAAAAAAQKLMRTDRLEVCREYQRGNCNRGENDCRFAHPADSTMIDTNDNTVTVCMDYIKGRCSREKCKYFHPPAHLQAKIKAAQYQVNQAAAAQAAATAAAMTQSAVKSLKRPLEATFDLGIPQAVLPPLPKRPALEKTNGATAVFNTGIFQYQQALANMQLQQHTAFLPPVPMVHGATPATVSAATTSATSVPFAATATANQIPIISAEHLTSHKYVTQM
#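 Inhibition of protein-RNA binding appears as loss of TR-FRET between terbium anti-His antibody on MBNL1-His and streptavidin-XL665 on biotin-(CUG)12. Activity is normalized to buffer-only and uninhibited-complex controls.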
# CBFb RUNX1 block: CBF-beta/RUNX1 interaction disruption; AlphaScreen CBFb-His/RUNX1-biotin binding, biochemical; Potency, µM (highest dose often 59.8 µM), without a hit: at the highest dose activity, negative = inhibition, actives largely listed as inhibitors; 230,000 tested, under 10 active; AID 1477; active = well fitted curve in the direction sought with a large enough effect; inconclusive = small, poorly fitted or top-dose-only effect, or effect the other way, or another doubt; inactive = no such curve, though single readings can be large or run the other way; also: % of control where 0% means no effect
#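 AlphaScreen binding: CBFb-His and RUNX1-biotin (30 nM each) preincubated 20 min, compound added for 15 min, then nickel and streptavidin beads for 90 min, all at room temperature. Disruption of the interaction by any mechanism counts as activity.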
# Rango release inh: inhibitors of RanGTP-induced Rango-importin beta complex dissociation; Potency, µM (highest dose often 46.1 µM), for the others: at the top dose activity change, negative = inhibition; AID 540253; Biochemical FRET Rango-importin beta, RanGTP-induced dissociation; 340,000 compounds, 0.071% hits; O95149+P62826; also: potency is read from the fitted curve at half-maximal effect; % of control where 0% means no effect; nearly all actives have a fitted effect of over 45% in size
#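 Quantitative HTS using a FRET biosensor: 0.1 uM Rango, 0.25 uM importin beta, 0.6 uM Ran, 2 mM GTP, 0.2 uM RCC1 final, PBS with DTT, Tween-20 and BSA. Post-read taken 45 min after Ran addition.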
# ClpP mod: qHTS Assay for Activators of ClpP; ATP-dependent Clp protease proteolytic subunit (Bacillus subtilis (strain 168)), P80244; purified B. subtilis ClpP, FRET peptide cleavage, 20 min; 340,000 compounds, 1.9% hits; Potency, µM (titrated, usually from 57.5 µM), without a hit: at the top dose activity change, negative = active; active = well fitted falling curve with a large enough effect; inconclusive = small, poorly fitted or top-dose-only effect; inactive = no such curve, though single readings can be large or run the other way; also: potency is read from the fitted curve at half-maximal effect; the source files actives as falling curves though it sought activators and does not explain the sign; nearly all actives have a fitted effect of over 65% in size
# Target sequence (P80244 whole entry, looked up): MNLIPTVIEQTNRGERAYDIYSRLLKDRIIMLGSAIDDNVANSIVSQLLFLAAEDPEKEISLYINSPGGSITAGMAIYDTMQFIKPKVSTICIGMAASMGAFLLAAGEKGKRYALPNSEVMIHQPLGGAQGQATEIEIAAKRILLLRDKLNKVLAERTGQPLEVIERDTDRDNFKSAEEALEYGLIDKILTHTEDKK
#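 ClpP 10 microg/mL final, pH 8 Tris/KCl buffer with BSA, glycerol, Tween-20; compound pinned in; FRET-FV substrate; RT 20 min; Ex320/Em430; ΔFRET vs ADEP 5.8 microM, DMSO, no enzyme.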
# The depositor's hits bear a star; ? = inconclusive; nt = not tested or not shown; ! = a repeat was not active. This is one part of a sample in which hits are shown more often than they occur. Unless noted, calls follow the shape of the full dose curve.
SMILES,Rango-impB inh,MBNL1 CUG block,CBFb RUNX1 block,Rango release inh,ClpP mod
C[C@@H]1CCC2[C@](C)(CO)[C@@H](O)CC[C@]2(C)[C@]12CCC(CO)(CCO)O2 (stereo partly specified),nt,nt,-0.4%,nt,nt
Cc1cc(-c2ccccc2C(=O)O)on1,-0.1%,-7.4%,6.4%,17.4%,0.5%
COc1cccc(/C=C/c2cnc3ccccc3n2)c1OC,nt,nt,nt,nt,-17.5%
COc1ccccc1Oc1coc2c(CN3CCOCC3)c(O)ccc2c1=O,0.2%,-8.1%,1.5%,-3.9%,nt
CCOC(=O)Nc1sc(C)c(C)c1C(=O)OCC,-1.1%,-4.9%,2.8%,-7.8%,-4.7%
CCOC(=O)c1[nH]c2cc3c(cc2c1NC(=O)CN1CCN(CCO)CC1)OCO3,1.4%,13.2%,7.5%,-21.3%,25.1µM*
COc1ccc(CCNC(=O)CC(=O)N/N=C/c2ccc(C(=O)O)cc2)cc1OC,-3.9%,11.0%,nt,-12.7%,14.1µM*
COc1ccc2c(C)c(C(=O)O)oc2c1,?,-6.8%,1.0%,-19.9%,25.1µM*
COc1ccc(-n2c(=O)/c(=C\c3cccs3)s/c2=C(/C#N)C(=O)N2CCN(C)CC2)cc1,?,?,-9.4%,?,31.6µM*
Cc1cc(NC(=O)n2ncc3c(C)cccc32)ccc1Br,nt,nt,nt,nt,0.9%
COc1ccc(NC(=S)/N=C(\N)Nc2nc(C)c3ccc(C)cc3n2)cc1,-3.2%,-7.6%,-2.0%,-8.3%,-1.5%
CCOc1cc(S(=O)(=O)NCc2ccc(OC)cc2)c(OCC)cc1-n1cnnn1,0.3%,1.1%,-4.7%,0.3%,22.4µM*
Cc1cc(NC(=O)NC(=O)c2ccccc2NC(=O)CN)ccc1Oc1ncc(Br)cn1,0.2%,nt,nt,5.0%,17.8µM*
Cc1ccc2cc(C#N)c(NCCNC(=O)C3CCC3)nc2c1C,?,3.1%,1.9%,-11.6%,15.8µM*
CN1CC2(Cc3c1ccc1ccccc31)C(=O)OC(C)(C)OC2=O,?,27.1%,-4.4%,?,14.1µM*!
COCC(=O)Nc1nc2n(n1)C(c1ccccc1)CC(c1ccc(OC)cc1)N2 (stereo unspecified),?,4.4%,-5.3%,?,25.1µM*
COc1ccc(CNc2ncnc3c2c(-c2ccccc2)cn3-c2cccc(C)c2)cc1,nt,nt,nt,nt,-4.5%
COc1nc(-c2ccccc2)cc(-c2ccc(OC)c(OC)c2)n1,0.2%,8.1%,?,-6.0%,22.4µM*
CCC12CN3CC(CC)(CN(C1)C3c1cc(Br)ccc1OC)C2=O (stereo unspecified),nt,nt,nt,nt,0.4%
Cc1cccn2c(N)c(-c3ccccc3)nc12,?,8.1%,-6.1%,?,15.8µM*
CCc1ccc(-c2cc(C)no2)cc1S(=O)(=O)NCc1ccc(OC)cc1,nt,nt,nt,nt,-1.9%
CCCCC/C=C\C/C=C\C/C=C\CCCCCCC(=O)NC(C)C(=O)O (stereo unspecified),nt,nt,4.9%,nt,nt
Cc1cc(-c2ccc(C)c(S(=O)(=O)Nc3ccccn3)c2)on1,nt,nt,nt,nt,28.2µM*
Oc1ccccc1C1C=C(c2ccc3c(c2)OCO3)NC(c2cccc(Cl)c2)N1 (stereo unspecified),nt,nt,nt,nt,-3.1%
CC(C)CCNC(=O)c1cc(-c2cccnc2)nc2ccc(S(=O)(=O)N3CCC(C)CC3)cc12,nt,nt,nt,nt,-0.5%
SMILES,Rango-impB inh,MBNL1 CUG block,CBFb RUNX1 block,Rango release inh,ClpP mod
O=S(Cc1ccc(Br)cc1)Cc1nnc(SCc2c(F)cccc2Cl)n1-c1ccccc1 (stereo unspecified),4.7%,6.1%,-9.0%,6.3%,31.6µM*
O=C(Nc1c2c(nn1-c1ccc(Cl)cc1)CS(=O)(=O)C2)c1ccccc1F,nt,nt,nt,nt,1.9%
Cc1cc(OCC(=O)Nc2cccc(S(=O)(=O)NC3=NCCCCC3)c2)ccc1Cl,0.8%,-6.3%,1.3%,-0.4%,-0.5%
O=C(Nc1nnc(-c2ccc(Cl)cc2)o1)Nc1ccccc1Cl,0.7%,1.8%,3.2%,-6.2%,28.2µM*
CSc1nnc(-c2cccn(Cc3ccccc3)c2=O)o1,0.0%,?,-5.3%,1.0%,nt
Cc1cc(NC(=O)CCn2c(=O)c3cccn3c3cccnc32)ccc1Br,nt,nt,nt,nt,20.9%
Cc1csc2nc3ccccc3c(=O)n12,1.1%,-3.3%,1.4%,6.7%,14.1µM*
